Assay outcomes from PubChem BioAssay.
Sampled rows, rich in hits. Any-hit rate of the full collection: about 10%.
Mm-Cpn inhibitor = Inhibitors of TCP-1 ring complex (TRiC) of Methanococcus maripaludis (MmCpn): qHTS | Chaperonin Mm-Cpn (Methanococcus maripaludis) | purified Mm-Cpn ATPase, ADP Transcreener TR-FRET | Potency, µM (highest dose often 76.9 µM), inactives show top-dose activity, negative = inhibition, most hits filed as inhibitors | hit rate 0.031% among 330,000; further: potency means the concentration at half of the fitted maximal effect; nearly all actives have a fitted effect of over 80% in size
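ATPase turnover read by TR-FRET ADP competition (Eu cryptate antibody/ADP-d2, 665/590 nm): 10uM ATP final, 25nM Mm-CPN final, 30 min 37degC after 10-min compound preincubation, pH 7.4 Tris/KCl/MgCl2/DTT buffer.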
CCT modulator = High-Throughput Screening for Modulators of Cytosolic Chaperonin Activity; purified chaperonin ATPase assay, HTRF ADP detection, 30 min; activity change, % (no concentration beside the values), hits read low; hit rate 0.3% among 360,000; AID 651819, 2012; in the data active means activity change below about -30%
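We incubate TRiC, 40 or 20 nM final, with library compounds at 76 uM and 10 uM ATP for 30 min at 37 °C. ADP formed is detected with Transcreener HTRF reagents after 30 min at room temperature.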
Sfp PPTase inh = qHTS Assay for Inhibitors of Bacillus subtilis Sfp phosphopantetheinyl transferase (PPTase). Potency, µM, for inactives: largest response in the series, negative = inhibition, usual class: inhibitors. Biochemical Sfp PPTase activity, qHTS. AID 1490, 2009. hit rate 3.5% among 310,000;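 further: the enzyme is Sfp with the accession as filed and its product quenches rhodamine fluorescence; potency means the concentration at half of the fitted maximal effect; 0% = enzyme reaction without inhibitor and -100% = no enzyme wells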
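Sfp 15 nM + cpd, 15 min RT; start w/ rhodamine-CoA 5 uM, BHQ-2-YbbR 12.5 uM (final); 50 mM Hepes pH 7.6, 10 mM MgCl2, 0.01% NP-40, 0.01% BSA; read 525/598 nm at 0 and 30 min.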
PLK1 PBD inh = qHTS for Inhibitors of PLK1-PDB (polo-like kinase 1 - polo-box domain): Primary Screen; Serine/threonine-protein kinase PLK1 (Homo sapiens), P53350; Plk1 PBD binding of FITC phosphopeptide, fluorescence polarization; Potency, µM, for inactives: max response, negative = inhibition, usual class: inhibitors; hit rate 2.8% among 360,000; AID 720504, 2013; further: potency means the concentration at half of the fitted maximal effect; series mostly up to about 57 µM; nearly all actives have a fitted effect of over 65% in size
G9a inh = qHTS Assay for Inhibitors of Histone Lysine Methyltransferase G9a. Histone-lysine N-methyltransferase EHMT2 (Homo sapiens), Q96KQ7. G9a H3K9 monomethylation, AlphaScreen, 2 h. Potency, µM (top dose mostly 102 µM), without a hit: top-dose activity, negative = inhibition, actives largely listed as inhibitors. hit rate 8.8% among 350,000. AID 504332, 2011; further: potency means the concentration at half of the fitted maximal effect; nearly all actives have a fitted effect of over 75% in size
Target sequence (Q96KQ7 913-1193 limits assumed): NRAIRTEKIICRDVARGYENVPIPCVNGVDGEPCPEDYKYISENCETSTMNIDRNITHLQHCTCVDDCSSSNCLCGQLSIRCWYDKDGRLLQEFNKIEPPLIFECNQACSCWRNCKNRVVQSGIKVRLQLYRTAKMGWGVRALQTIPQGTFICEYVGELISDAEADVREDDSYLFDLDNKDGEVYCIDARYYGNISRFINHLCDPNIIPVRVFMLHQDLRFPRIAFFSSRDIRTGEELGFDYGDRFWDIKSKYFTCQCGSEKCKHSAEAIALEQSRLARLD
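Methyltransferase reactions run at room temperature for 2 h (20 nM enzyme, 500 nM biotin-H3K9 peptide, 20 uM SAM) after a 15 min compound preincubation; product detected by AlphaScreen beads and anti-H3K9me1 antibody.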
VDR inh = Inhibitors of the vitamin D receptor (VDR): qHTS; Vitamin D3 receptor (Homo sapiens), P11473; Potency, µM, inactives show max response, negative = inhibition, actives largely listed as inhibitors; VDR-SRC2-3 peptide fluorescence polarization, 2 h; hit rate 0.93% among 400,000; AID 504847, 2011; further: potency means the concentration at half of the fitted maximal effect
Target sequence (P11473 whole entry, looked up): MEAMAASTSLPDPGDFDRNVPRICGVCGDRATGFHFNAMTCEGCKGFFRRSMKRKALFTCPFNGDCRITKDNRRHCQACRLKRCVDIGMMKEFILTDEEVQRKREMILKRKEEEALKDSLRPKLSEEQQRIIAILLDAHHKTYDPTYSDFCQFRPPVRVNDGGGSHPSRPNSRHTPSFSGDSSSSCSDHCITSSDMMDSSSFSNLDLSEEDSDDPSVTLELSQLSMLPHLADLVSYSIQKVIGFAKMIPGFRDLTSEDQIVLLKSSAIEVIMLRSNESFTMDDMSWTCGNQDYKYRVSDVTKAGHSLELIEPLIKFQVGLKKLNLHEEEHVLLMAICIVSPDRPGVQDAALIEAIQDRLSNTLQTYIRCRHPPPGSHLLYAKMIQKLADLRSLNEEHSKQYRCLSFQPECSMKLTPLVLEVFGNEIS
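Inhibition of the VDR/SRC2-3 peptide interaction is quantified by fluorescence polarization. Compounds (23 nl, pintool) incubate with the reagents for 2 hours at ambient room temperature.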
An asterisk follows results filed as active; u = inconclusive; x = not tested or not shown; ! = repeats disagree; [ ] = another dose, or the depositor's remark. Unless noted, the call rests on the fitted dose curve; in most records, active means well fitted curve in the direction sought with a large enough effect; inconclusive means small, poorly fitted or top-dose-only effect, or another doubt; inactive means no such curve, though single readings can be large; an effect the other way counts as inactive or inconclusive. Unless noted, on the % scale 0 is the no-effect control and ±100 the full control effect.

SMILES	Mm-Cpn inhibitor	CCT modulator	Sfp PPTase inh	PLK1 PBD inh	G9a inh	VDR inh
COC(=O)c1c(-c2cccnc2)csc1NC(=O)c1ccc2c(c1)OCO2	-3%	-1	u	-29%	x	89µM*
O=S(=O)(/N=C(/NC(=S)Nc1ccccc1)c1ccccc1)c1ccc(Cl)cc1	u	-2	45µM*	12µM*	11µM*	u
c1ccc(CN2CCN(c3nc(-c4ccccc4)nc(-n4ccnc4)n3)CC2)cc1	-1%	1	32µM*	-3%	u	5%
CCCCNC(=O)C1CCC(CNS(=O)(=O)c2ccc(Cl)cc2)CC1 (configuration not stated)	x	x	x	x	17%[59 µM]	10%
CCOC(=O)c1sc2nc(C)nc(N3CCN(S(=O)(=O)c4ccccc4)CC3)c2c1C	-12%	0	x	24µM*	x	-8%
CCCN(CCO)Cc1ccc(Br)cc1	1%	-1	-18%	-3%	8.9µM*	5%
CCCn1c(C)nc2c(NCC3CCCN3CC)nc(C)nc21 (configuration not stated)	x	x	21%	x	x	x
CCCC[C@]12Cc3ccccc3[C@H](O1)C1=C(O2)C(=O)c2ccccc2C1=O	0%[15.4 µM]	x	12%	x	19%[2.33 µM]	x
NC(=O)CC(NC(=O)c1ccc(Br)cc1)c1ccc(N2CCCCCC2)c([N+](=O)[O-])c1 (configuration not stated)	0%	0	5%	-4%	45µM*	15%
CC(C)c1ccc(C2C(C(=O)c3ccco3)=C(O)C(=O)N2CCN2CCOCC2)cc1 (configuration not stated)	-2%	-4	-17%	-17%	50µM*	-19%
COC(=O)/C=C1\S/C(=N/NC(=O)c2ccc(OC)cc2)NC1=O	-4%	-1	10%	19µM*	-3%	-7%
CC1=NN(c2ccccc2)C(=O)C1c1ccccc1 (configuration not stated)	-5%	0	9%	-6%	-13%[59 µM]	-6%
COc1ccc(CCCO[C@@H](Cn2ccnc2)c2ccc(OC)cc2)cc1	x	x	-4%	x	x	-5%
Cc1ccc(S(=O)(=O)NC(C(=O)Oc2ccc3ccc(=O)oc3c2)c2ccccc2)cc1 (configuration not stated)	-10%	2	-11%	u	7.9µM*	u
Cc1ccccc1C(=O)NNC(=O)/C=C\C(=O)O	2%	-1	22µM*	u	4.5µM*	-20%
CCOC(=O)c1c(=O)n(O)c2ccc(OC)cc2[n+]1[O-]	-3%	1	2%	-13%	50µM*	12%
N#Cc1nc(-c2ccc(F)cc2)oc1N1CCCC1	1%	-1	-25%	15µM*	u	-18%
CCOC(=O)C(CN1CCCC1)c1ccccc1 (configuration not stated)	-7%	-5	x	-9%	11%[2.33 µM]	-10%
Cc1ccc(C)c(NC(=O)Cn2nnc(-c3ccc(N4CCOCC4)cc3)n2)c1	0%	-79*	10%	0%	-1%	-7%
CCC(C)CCCCC(=O)NC(CCN)C(=O)NC(C(=O)NC(CCN)C(=O)NC1CCNC(=O)C(C(C)O)NC(=O)C(CCN)NC(=O)C(CCN)NC(=O)C(CC(C)C)NC(=O)C(Cc2ccccc2)NC(=O)C(CCN)NC1=O)C(C)O (configuration not stated)	x	x	28µM*	x	-43%[2.33 µM]	0%
CC(=O)C1C(=O)c2c(cccc2[N+](=O)[O-])C1=Nc1cccc(Cl)c1 (configuration not stated)	0%	-4	56µM*	-10%	x	9%
CC(=O)Nc1ccc(CN2CCN(C3CCCC3)C(CCO)C2)cc1 (configuration not stated)	-1%	-5	-3%	-23%	x	11%
COc1ccc(CN2COc3ccc4c(oc(=O)c5ccccc54)c3C2)cc1OC	x	x	x	x	0.79µM*	4%
CCOc1ccc(/C=C/c2nc(C#N)c(N3CCN(c4ccc(OC)cc4)CC3)o2)cc1	x	x	x	x	-1%[59 µM]	-2%
CCCOc1ccc(C2C(=O)N(C3CCCCC3)CC(=O)N2CCc2ccccc2)cc1OC (configuration not stated)	x	x	x	x	-24%[59 µM]	22%
SMILES	Mm-Cpn inhibitor	CCT modulator	Sfp PPTase inh	PLK1 PBD inh	G9a inh	VDR inh
O=C(O)c1ccccc1-c1noc(-c2ccccc2F)n1	3%	x	x	x	-17%[12.7 µM]	x
CCN1c2ccccc2-c2nc(SCC(=O)Nc3c(C)cc(C)cc3C)ncc2S1(=O)=O	x	x	x	x	1%[59 µM]	7%
C=C(C)C(=O)N1CC2(CC(c3cccc(NC(=O)/C=C\C=C/C)c3)=NO2)C[C@H]1C(N)=O (some centres not stated)	0%	-1	20µM*	24µM*	u	89µM*
Cc1cc(C)c(NC(=O)CSc2nnc(-c3ccncc3)n2Cc2ccco2)c(C)c1	-1%	-9	u	-9%	-28%[12.7 µM]	5%
CCC(=O)Nc1ccc2c(c1)C(=O)N(C)C2=O	-3%	-2	11%	-4%	-16%	-4%
O=C(O)c1ccn2c(C(=O)c3ccc(Cl)cc3)c(-c3ccccc3)cc2c1	-1%	-2	14%	38µM*	u	-6%
O=C(/C=C/c1ccco1)Nc1ccc(C(=O)N2CCOCC2)cc1	-3%	1	-52%	-15%	u	-13%
Cc1sc2ncn(CC(=O)N3CCN(c4cccc(Cl)c4)CC3)c(=O)c2c1S(=O)(=O)N1CCC(C)CC1	x	x	x	x	-5%[59 µM]	0%
COc1cc(C(=O)Oc2c(Sc3ccc(C)cc3)c(C)nn2-c2ccccc2)cc(OC)c1OC	x	x	x	x	14µM*	u
Cc1ccc(CNC(=O)c2nnc(Cc3cccc(F)c3)o2)cc1	x	x	x	x	74%[59 µM]	5%
CN(C)CCCn1cc(C2=C(c3c[nH]c4ccccc34)C(=O)NC2=O)c2ccccc21	x	x	-14%	x	14µM*	u
CC(NC(=O)c1cccs1)c1ccc(Br)cc1 (configuration not stated)	x	0	x	-28%	x	5%
COc1ccc(CNCc2cccc(C)c2)cc1	-1%	-5	-5%	3%	10µM*	-9%
COc1ccc2sc(N(CCCN(C)C)C(=O)c3ccc(S(=O)(=O)N4CCc5ccccc5C4)cc3)nc2c1	-4%	0	x	-4%	32µM*	14%
O=C(c1ccccc1)n1nc(-c2ccc(Cl)cc2)nc1NCc1ccco1	x	x	x	x	26%[59 µM]	-6%
